Consider 25 molecules from PubChem BioAssay (NCI).

About 83,000 compounds went through this panel and 20% of them were active in at least one assay; those are over-represented in the sample as a whole.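 Step 1: grow cells in 96-well plates. Step 2: add test compound at a single concentration. Step 3: incubate 48 h. Step 4: record percent growth.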 Values without a mark were called inactive. Active and inactive are the calls of the source. The calls were made as follows: active = growth percent below 10; inactive = the rest.

The assay deals with HL-60(TB) leukemia. Briefly: NCI-60 one-dose screen, 48 h (100 = growth as untreated, 0 = no growth, -100 = all killed). The conditions noted are these: 10 µM unless noted.
For `CCOc1ccccc1[C@H]1C(C(=O)c2ccc(Cl)cc2)C2(N[C@@H]1c1ccccc1)C(=O)Nc1ccccc12` (stereo not given in full), the growth was -35.5% (active).
The value for `CN(C)c1nc(NCCNS(=O)(=O)c2ccc(C3=Nc4c(N)nc(N)nc4NC(c4ccc(Cl)cc4)C3)cc2)nc(Nc2ccc(F)cc2)n1` (stereo not given) was -13.8% (active); that for `COc1ccc(C2(SCCNCc3cc(N(C)C)ccn3)c3ccccc3C=Cc3ccccc32)cc1` was -21.8% (active); that for `C(=C\c1cc(/C=C/c2ccccc2)c2ccccc2n1)/c1ccccc1` was 2.48% (active).
The value for `CC(=O)Nc1ccc(-c2cn(-c3cccc(C(=O)Nc4ccc(Cl)c(C(F)(F)F)c4)c3)nn2)cn1` was 35%; that for `CC1(C)CC[C@]2(C(=O)Nc3ccc(F)cc3)CC[C@]3(C)C(=CCC4[C@@]5(C)C[C@@H](O)[C@H](O)[C@@](C)(CO)C5CC[C@]43C)C2C1` (stereo not given in full) was -11.7% (active).
To `Cc1nc2sccn2c1-c1nnc(SCC(C)C)o1` belongs 93.2%.
Take `N#Cc1c(-c2cccc(Cl)c2Cl)cc(-c2c[nH]c3ccccc23)[nH]c1=O`: the growth is 62.1%.
The value for `N#Cc1ccc(C(=O)CSc2nc3c(c(Nc4ccc(S(N)(=O)=O)cc4)n2)CCC3)cc1` was 101%; that for `CC(C)(C)Nc1nc2cc(Cl)c(Cl)cc2nc1S(C)(=O)=O` was 36.8%; that for `CC[C@]12C=CCN3CC[C@@]4(c5cc(C#CCNc6ccc(C)c(Nc7nccc(-c8cccnc8)n7)c6)c(OC)cc5N(C)[C@H]4[C@@](O)(C(=O)OC)[C@@H]1OC(C)=O)C32` (stereo not given in full) was 30.8%.
The value for `COc1ccc2[nH]cc(-c3cc4nc(-c5cn(C)c6ncccc56)cc(N)n4n3)c2c1` was -35.4% (active); that for `Cc1ccc(C(C)C)cc1Oc1cccc(-c2c(-c3ccc(C(F)(F)F)cc3)ncn2C2CCNCC2)n1` was -83.1% (active); that for `O=C1NC(=NC2CCCCCC2)N/C1=C\c1ccc2ncoc2c1` was 30.1%.
On to `CCOC(=O)C1=C(N)N(c2ccccc2)C2=C(C(=O)CC(C)(C)C2)C1c1cccc(Cl)c1Cl` (stereo not given), for which the growth is 46.2%.
The value for `Cc1cc2nc3c([nH]c2cc1C)c1ccc(=O)cc1n3CCN(C)C` was 16.8%.
To `COc1cc(-c2ccc(/C=N/NC(=O)c3[nH]c4ccc(Br)cc4c3-c3ccccc3)o2)cc(OC)c1OC` belongs 99.3%; to `O=C(Nc1ccc(-c2ccc3c(c2)NC(=O)/C3=C\c2ccc[nH]2)cc1)Nc1ccc(Cl)c(C(F)(F)F)c1`, 4.76% (active).
Consider `COc1cc2oc(-c3cccc(NC(=O)[C@H](Cc4ccccc4)NC(=O)OC(C)(C)C)c3)cc(=O)c2c(OC)c1OC`, for which the growth was 22.9%.
To `O=C(N/N=C/c1occc1Br)c1[nH]c2ccc(Br)cc2c1-c1ccccc1` belongs -34.2% (active); to `CCN1C(=O)N(CC)C2NNC(Sc3c(C(=O)O)c4ccccc4n(C4CCCC4)c3=O)=NC21` (stereo not given), -9.96% (active).
To `CC1=C(C)C(=O)C(N2CCSCC2)=CC1=O` belongs 89.3%; to `N#Cc1c(-c2ccccc2Cl)cc(-c2ccc3ccccc3c2)[nH]c1=O`, 71.9%.
In the case of `Cc1c(C(=O)NNC(=O)Nc2ccc(Cl)cc2)nnn1-c1ccc(Br)cc1`, the growth is 103%.
The value for `Fc1cccc(CNc2nc(SCCN3CCOCC3)nc3c2cnn3CC(Cl)c2ccc(Br)cc2)c1` (stereo not given) was -23.6% (active).
